MEX-5 binding = C. elegans MEX-5 TCR-2 RNA binding activity. actives 0.38% (n = 300,000). Q9XUB2. MEX-5/FITC-TCR2 RNA binding, fluorescence polarization; stronger effect = lower value. activity score (negative = inhibition of binding), % at 10 µM. AID 1832;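 active = inhibition past about -25% in most replicates, and total fluorescence under double the plate's negative control median, limit read from the data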;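 also: 0% = DMSO and -100% = 5 µM competing unlabeled TCR2 RNA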
EBV gp42 inh = EBV gp42 inhibition; Q1HVG2; Fluorescence polarization binding assay, mP read-out; inhibition, % (tested at 21.74 µM); actives 0.42% (n = 220,000); AID 1085; in the data active = inhibition above about 50%
MCL1-BIM inh = disrupts human MCL1 binding to BIM-BH3 peptide. Q07820. GST-MCL1 / FITC-Bim-BH3 fluorescence polarization. inhibition, % at 10.9 µM. actives 0.68% (n = 320,000);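 active = inhibition above the mean inhibition of all tested compounds plus 3 SD, set per campaign, cut at about 40% in these data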;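 also: 0% = DMSO wells and 100% = unlabeled Bim-BH3 peptide control; higher means more loss of mP so more displacement of Bim peptide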
GLD-1 TGE inh = GLD-1-TGE RNA interaction inhibition (C. elegans) | inhibition, % at 5.96 µM | Q17339 | purified GLD-1 + fluorescein TGE RNA, fluorescence polarization | actives 0.44% (n = 320,000);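 active = percent inhibition above a per-plate cutoff, the plate mean of test compounds plus 3 SD, cut at about 30% in these data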;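 also: 0% = DMSO wells with GLD-1 and probe and 100% = wells lacking GLD-1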
Bcl-xL primary = blocks human Bcl-xL binding to Bim BH3 peptide; inhibition, % at 10.9 µM; Q07817; GST-Bcl-xL / FITC-Bim BH3 peptide fluorescence polarization; actives 0.7% (n = 320,000);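 active = inhibition above the mean of all tested compounds plus 3 SD, cutoff set per campaign, cut at about 30% in these data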;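 also: 0% = DMSO wells and 100% = unlabeled Bim-BH3 peptide competitor; inhibitors lower millipolarization by displacing the labeled peptide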
eLon inh = inhibitors of E. coli Lon protease; inhibition, % at 7.94 µM; actives 0.42% (n = 360,000); purified E. coli Lon protease, fluorescence polarization; AID 602123; in the data active = inhibition above about 13%, passing the limit was not always enough;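 also: 0% = enzyme with probe and DMSO and 100% = no enzyme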
Target sequence (P0A9M0 whole entry, looked up): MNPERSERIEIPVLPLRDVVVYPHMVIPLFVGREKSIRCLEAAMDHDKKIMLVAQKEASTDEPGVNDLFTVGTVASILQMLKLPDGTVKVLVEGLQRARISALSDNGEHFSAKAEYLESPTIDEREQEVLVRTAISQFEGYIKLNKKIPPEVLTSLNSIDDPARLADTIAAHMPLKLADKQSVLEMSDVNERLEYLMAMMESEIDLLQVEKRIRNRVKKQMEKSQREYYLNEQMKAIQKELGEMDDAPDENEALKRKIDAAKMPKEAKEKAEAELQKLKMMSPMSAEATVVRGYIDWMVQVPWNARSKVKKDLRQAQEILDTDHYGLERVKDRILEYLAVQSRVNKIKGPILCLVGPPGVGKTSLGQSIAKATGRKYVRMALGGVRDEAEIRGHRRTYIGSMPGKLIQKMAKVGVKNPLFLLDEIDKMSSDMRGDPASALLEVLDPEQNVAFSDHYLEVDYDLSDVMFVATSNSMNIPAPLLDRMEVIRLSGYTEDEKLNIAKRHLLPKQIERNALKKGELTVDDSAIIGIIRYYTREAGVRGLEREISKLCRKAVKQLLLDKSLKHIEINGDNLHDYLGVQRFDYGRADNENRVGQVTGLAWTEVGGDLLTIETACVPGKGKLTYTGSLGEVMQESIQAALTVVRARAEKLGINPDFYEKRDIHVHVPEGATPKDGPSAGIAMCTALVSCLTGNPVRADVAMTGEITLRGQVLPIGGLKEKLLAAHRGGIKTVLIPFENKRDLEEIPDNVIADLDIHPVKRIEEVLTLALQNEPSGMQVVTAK
E coli Lon conf = E. coli Lon inhibition confirmation; AID 602230; inhibition, % at 7.94 µM; actives 31% (n = 1,400); shares compounds with eLon inh; purified E. coli Lon, fluorescence polarization; in the data active = inhibition above about 16%;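 also: 0% = enzyme with probe and DMSO and 100% = no enzyme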
Active calls of the source: *. This is a sample that favours compounds with a hit; in the whole collection about 1.4% have one here.

How did CCOc1c(CNCCCSc2nc(C)cc(C)n2)cccc1OC do in these assays?
MEX-5 binding: -2; MCL1-BIM inh: 5; GLD-1 TGE inh: 2; Bcl-xL primary: -1; eLon inh: -8

How did Cc1cc(C)n2nc(SCc3cc(=O)oc4ccc5ccccc5c34)nc2n1 do in these assays?
MEX-5 binding: 4; EBV gp42 inh: 8; MCL1-BIM inh: 17; GLD-1 TGE inh: 13; Bcl-xL primary: 20; eLon inh: 14*; E coli Lon conf: -12

What do the screens show for `C[C@H](NC(=O)[C@@H]1CSC2c3ccccc3C(=O)N21)C(=O)NCCc1ccc(F)cc1` (stereo not given in full)?
MEX-5 binding: -1; MCL1-BIM inh: 4; GLD-1 TGE inh: 6; Bcl-xL primary: 4; eLon inh: 23*; E coli Lon conf: -3

Results for OCc1ccccc1-c1cccc2nccn12 ?
eLon inh: 70*; E coli Lon conf: 5

What do the screens show for `Cc1ccc(OCC(=O)N2CCN(S(C)(=O)=O)CC2)cc1`?
MEX-5 binding: 0; EBV gp42 inh: -10; MCL1-BIM inh: -6; GLD-1 TGE inh: 6; Bcl-xL primary: -3; eLon inh: 50*; E coli Lon conf: -7

How did Nc1ccccc1C(=O)NN=Cc1cccnc1 do in these assays?
eLon inh: 21*; E coli Lon conf: -10

Results for CCN1CCN(C(=O)Cn2nc(C)c3sc4ccccc4c3c2=O)CC1 ?
MEX-5 binding: 1; MCL1-BIM inh: 0; GLD-1 TGE inh: -5; Bcl-xL primary: 3; eLon inh: 21*; E coli Lon conf: 1

How did CCOC(=O)N1CCN(Cc2ccccc2F)CC1 do in these assays?
MEX-5 binding: 0; EBV gp42 inh: -5; MCL1-BIM inh: -3; GLD-1 TGE inh: 11; Bcl-xL primary: 2; eLon inh: -2

How did Cc1noc(C)c1S(=O)(=O)N(C)C[C@@H]1OCc2cnnn2CCCC(=O)N([C@@H](C)CO)C[C@H]1C do in these assays?
eLon inh: 15*; E coli Lon conf: -10

Results for CC1CCC(NC(=O)C2CCN(C(=O)Nc3ccccc3)CC2)CC1 (stereo not given) ?
MCL1-BIM inh: 7; GLD-1 TGE inh: 6; Bcl-xL primary: 7; eLon inh: -5

Results for Brc1ccc(-c2cnnc(N3CCCC3)n2)cc1 ?
MEX-5 binding: -3; EBV gp42 inh: -1; MCL1-BIM inh: 15; GLD-1 TGE inh: -2; Bcl-xL primary: 11; eLon inh: 22*; E coli Lon conf: -8

What do the screens show for `O=C(NCCc1ccccc1)c1cccc(NC(=O)C2CCCC2)c1`?
eLon inh: 16*; E coli Lon conf: -1

What do the screens show for `Cc1ccc(S(=O)(=O)NC(=O)NCc2ccc(Cl)cc2)cc1`?
MEX-5 binding: -1; EBV gp42 inh: -23; MCL1-BIM inh: 3; GLD-1 TGE inh: -2; Bcl-xL primary: -2; eLon inh: 16*; E coli Lon conf: 6

How did CCCNC(=O)c1ccc2c(=O)c(O)c(-c3ccc(OC)cc3)[nH]c2c1 do in these assays?
MEX-5 binding: -6; EBV gp42 inh: -18; MCL1-BIM inh: 6; GLD-1 TGE inh: 7; Bcl-xL primary: 9; eLon inh: 172*; E coli Lon conf: 112*

Results for CCN(C(=O)COC(=O)CCn1c(C)csc1=O)c1c(N)n(Cc2ccccc2)c(=O)[nH]c1=O ?
MCL1-BIM inh: 4; GLD-1 TGE inh: 0; Bcl-xL primary: 0; eLon inh: -2

What do the screens show for `CC1(OC(=O)c2ccc(Cl)nc2)C(=O)C=C2C=C3CCCN3C=C2C1=O` (stereo not given)?
EBV gp42 inh: 13; MCL1-BIM inh: 26; GLD-1 TGE inh: 12; Bcl-xL primary: 13; eLon inh: 9

Results for CC(=O)c1cccc(S(=O)(=O)N2CCCC(c3nc4c(nnn4Cc4ccccc4Cl)c(=O)[nH]3)C2)c1 (stereo not given) ?
MEX-5 binding: 0; eLon inh: -2

Results for COc1cc(N=Nc2ccccc2C(=O)O)ccc1O ?
MEX-5 binding: 3; EBV gp42 inh: -20; MCL1-BIM inh: 0; GLD-1 TGE inh: -6; Bcl-xL primary: 2; eLon inh: -5

How did O=C1C(N2CCOCC2)=Cc2cccc3cccc1c23 do in these assays?
eLon inh: 186*; E coli Lon conf: 195*

How did COc1cc(/C=C(/C#N)C(=O)Nc2ccc(Cl)cc2)ccc1Oc1nc(Cl)ncc1F do in these assays?
MEX-5 binding: -2; EBV gp42 inh: -18; MCL1-BIM inh: -1; GLD-1 TGE inh: -1; Bcl-xL primary: 7; eLon inh: -4

Results for CN(C)CCNc1ccc2ncn3c4ccc(O)cc4c(=O)c1c23 ?
eLon inh: active; E coli Lon conf: active

Results for N#Cc1sc2nc(-c3ccccc3)cc(-c3ccco3)c2c1N ?
MEX-5 binding: -5; EBV gp42 inh: 11; MCL1-BIM inh: 16; GLD-1 TGE inh: 6; Bcl-xL primary: 18; eLon inh: 4

What do the screens show for `CCCn1c(N)c(C(=O)CSc2ncnc3sccc23)c(=O)n(C)c1=O`?
eLon inh: -7

What do the screens show for `CCOC(=O)c1cc2c(ccn2C)n1CC(=O)N1CCC(Cc2ccccc2)CC1`?
MEX-5 binding: 2; EBV gp42 inh: 8; MCL1-BIM inh: 2; GLD-1 TGE inh: 27; Bcl-xL primary: 8; eLon inh: 20*; E coli Lon conf: 10

How did CNC(=O)c1ccsc1NC(=O)CS(=O)(=O)c1ccccc1 do in these assays?
MEX-5 binding: 1; MCL1-BIM inh: -2; GLD-1 TGE inh: 6; Bcl-xL primary: 4; eLon inh: -5

What do the screens show for `CCCNC(=O)c1cc(C2CCCCN2C(=O)c2cccs2)on1` (stereo not given)?
eLon inh: 2

How did O=C(OC(C(=O)Nc1ccc(Cl)cc1C(F)(F)F)c1ccccc1)C1=COCCO1 (stereo not given) do in these assays?
EBV gp42 inh: 4; MCL1-BIM inh: -5; GLD-1 TGE inh: -1; Bcl-xL primary: -2; eLon inh: 6

Screens from PubChem.
